Hit rate of the full screen: of about 2,100 compounds, about 300 (14%) were called active. Inconclusive results (about 2%) are left out.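 How the source made its calls: active means every replicate test run called active, with the signal falling and half-maximal concentration within twice the top valid dose; inconclusive means the replicate test runs disagree in their calls; inactive means every test run inactive, including effects in the opposite direction.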 These entries were drawn from the full list. Measured potencies and affinities stand elsewhere.
Test: inhibitors of PGC1a acetylation in cells, dose response, cell-based, cherry-picked samples (AID 720514);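 further: actives lower the acetylation signal so they count as inhibitors of PGC1a acetylation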
Details: U2OS PGC1a acetylation, AlphaLISA, overnight; series mostly up to 19.5 µM

outcome, inactive:
CCC(C)(C)n1nnnc1C(c1ccccc1OC)N1CCSCC1 (centres undefined)
CC(NS(=O)(=O)c1ccccc1Cl)C1CC2CCC1C2 (centres undefined)
C/C=C(/C)C(=O)O[C@@H]1c2cc(OC)c(OC)c(OC)c2-c2c(cc3c(c2OC)OCO3)C[C@H](C)[C@]1(C)O
O=C(CCc1nc2ccccc2c(=O)[nH]1)Nc1ccc(N2CCCCC2)cc1
Cn1ncc(C(=O)Nc2ccc(Cl)cc2)c1C(F)(F)F
O=C(CCCc1nc(-c2ccccc2Cl)no1)NCc1cccnc1
O=C(NCc1ccccc1)C1Cc2c(-c3ccc(Cl)cc3)ccnc2O1 (centres undefined)
O=C(Cc1ccc(Cl)cc1)c1c[nH]c(C(=O)NCc2cccnc2)c1
O=C(NCc1cccnc1)c1ccc(NC(=O)c2ccc(Br)cc2)cc1
O=C(CCCCCN1C(=O)c2cccc3cccc(c23)C1=O)NCc1cccnc1
COc1cccc(N(CC(=O)NCc2cccnc2)S(C)(=O)=O)c1
CN(C)CC(O)c1ccc(C=Cc2ccc(Cl)cc2)cc1 (centres undefined)
CC(=O)Nc1ccc(NC(=O)CN(c2cccc([N+](=O)[O-])c2)S(C)(=O)=O)cc1
COc1ccc(CCn2c(-c3ccc(OC)cc3)nc3c(c(=O)c4ccccc4n3C)c2=O)cc1
COc1ccccc1/C=C1\SC(=O)N(CCC(=O)NCCCn2ccnc2)C1=O
CCN(CC)C(=O)CSc1nnc2nnc3cc(Cl)ccc3n12
COC(=O)c1ccc(NC(=O)c2cccnc2)cc1
COc1ccccc1NC(=O)c1ccc(NC(=O)CNC(=O)c2ccc(OC)c(OC)c2)cc1
COc1ccc(-c2csc3nc(C)nc(N4CCC(C)CC4)c23)cc1OC
COc1ccc(Nc2nnc(C)c3ccccc23)cc1
COc1ccc(Nc2nnc(-c3ccc(C(N)=O)cc3)c3ccccc23)cc1
O=C(Cc1ccccc1)Nc1cccc(-c2nc3ncccc3o2)c1
CC1CC(NS(=O)(=O)c2cccs2)CC(C)(C)C1 (centres undefined)
COc1ccc(Nc2nc(N)c(C(=O)c3ccc(OC)cc3)s2)cc1
Nc1c(C(=O)Nc2ccccc2)sc2ncc([N+](=O)[O-])cc12
OC1CCCC1NCc1ccnc2cc(Cl)ccc12 (centres undefined)
Cc1ccc(Nc2nnc(C)c3ccccc23)c(C)c1
COc1ccc(OC)c(C(=O)/C=C/c2ccccc2C(F)(F)F)c1
C[C@@H]1CN([C@H](C)CO)C(=O)c2c(c3ccccc3n2C)-c2ccccc2CO[C@@H]1CN(C)C(=O)Nc1cccc(C(F)(F)F)c1
COc1cc(-c2cnc3c(NC(C)=O)cc(-c4ccccc4CN(C)C)cn23)cc(OC)c1OC
Cn1c(CN2CCCC2)nc2cc(NC(=O)COc3ccc(Cl)cc3)ccc21
C=CCS(=O)(=O)c1nc2ccccc2s1
Cc1cc(C)nc(NC(=O)c2c(-c3ccccc3Cl)noc2C)n1
COc1cc(-c2nnn(CC#N)n2)ccc1OCc1ccccc1
COc1ccc(-c2cc(-c3ccccc3O)[nH]n2)cc1OC
O=C(Nc1ccccc1)C1=C[C@@H](c2ccc(C(F)(F)F)cc2)C[C@@H](OCc2ccc(CO)cc2)O1
O=C(C1CCC1)N1CCN(S(=O)(=O)c2ccccc2)CC1
COc1ccccc1NC(=O)N1C[C@@H]2N[C@H](C1)C2c1ccc(/C=C/c2ccccc2)cc1 (some centres undefined)
COC(=O)C[C@H]1c2cc(C(F)(F)F)ccc2S(=O)(=O)N1Cc1ccc(OC)cc1
Cc1nnc(NCc2ccccc2)c2ccccc12
O=C(CC1CC1)N[C@H]1CC[C@H](CCNS(=O)(=O)c2ccc(Cl)cc2)O[C@H]1CO
CC(=O)c1cc(-c2ccccc2)n(CCC(=O)NC2CCCCC2)c1C
O=C(c1cc(C2CC2)on1)N1CCCC(N2CCN(c3cccc(C(F)(F)F)c3)CC2)C1 (centres undefined)
COc1cc2cc(-c3ccc(O)cc3O)nc(C)c2cc1OC
O=C(Cc1ccccc1)N1CCN(c2ccc([N+](=O)[O-])cc2)CC1
Cc1ccc(C(=O)N2CCN(c3ccc(NC(=O)c4ccc(Br)o4)cc3)CC2)cc1
O=C(CN1CCC(n2nnc3cc(F)ccc32)CC1)NCc1ccco1
C[C@@H]1CN([C@@H](C)CO)C(=O)c2c(c3ccccc3n2C)-c2ccccc2CO[C@@H]1CN(C)C(=O)Nc1ccc(F)cc1
Cc1cc(C)c2nc(N(CCCN(C)C)C(=O)c3ccc(S(=O)(=O)N4CCCCCC4)cc3)sc2c1
CN1c2ccccc2C2(C)CCCC3=Cc4cccc([N+](=O)[O-])c4OC312 (centres undefined)
O=C(Cc1ccccc1)Nc1ccc(NC(=O)c2cccs2)cc1
Cc1cccc(C(=O)Nc2ccc(C(=O)/C=C/c3cccnc3)cc2)c1
O=C(CS(=O)CC(=O)Nc1cccc2c1CCCC2)Nc1ccc(F)cc1 (centres undefined)
Nc1c(C(=O)Nc2ccccc2)c2nc3ccccc3nc2n1CCCN1CCOCC1
Clc1ccc(-c2nnc(-c3ccccc3)nc2N2CCSCC2)cc1
CNC(=O)c1nnsc1S(=O)c1ccc(Cl)cc1 (centres undefined)
CC(=O)NC(c1cccc(F)c1)c1nc(-c2cccc(C(C)C)c2)cs1 (centres undefined)
COc1cc2nc(SCc3c(C)noc3C)n(CCC3=CCCCC3)c(=O)c2cc1OC
c1ccc(N2CCN(c3ccccc3)C2c2ccncc2)cc1
CCC(CC)C(=O)c1c[nH]c(C(=O)NCc2ccccc2)c1
CCOC(=O)C1CCCN(S(=O)(=O)c2ccc3c(c2)NC(=O)CO3)C1 (centres undefined)
CCOc1ccc2c(c1)C(C)=CC(C)(C)N2S(=O)(=O)c1ccc(C)cc1
O=C1CC(Sc2nnc(-c3ccccc3O)o2)C(=O)N1c1ccccc1 (centres undefined)
CCOC(=O)c1[nH]c(C)c(C(=O)Nc2cc(OC)ccc2OC)c1C
CC(=O)c1ccc(N2CCN(c3ccc(S(=O)(=O)NCCN(C)C)cc3[N+](=O)[O-])CC2)cc1
CC(=O)c1ccc(N2CCN(c3ccc(S(=O)(=O)NCCCN(C)C)cc3[N+](=O)[O-])CC2)cc1
Cc1c(C(=O)NCCSCc2c(F)cccc2Cl)cnn1-c1ccc(Cl)cc1
CC1CN(S(=O)(=O)c2ccc(C(=O)NCCCn3ccnc3)cc2)CC(C)O1 (centres undefined)
CCN(CC)CC(=O)N1c2ccccc2CCc2ccc(NC(=O)c3cc(OC)c(OC)c(OC)c3)cc21
O=C(c1cccc([N+](=O)[O-])c1)N1CCc2ccccc21
CC(C)(C)c1ccc(NC(=O)N2CCN(c3ccc([N+](=O)[O-])cn3)CC2)cc1
CNC[C@H]1OCCCC[C@@H](C)Oc2ccc(NS(=O)(=O)c3ccccc3)cc2C(=O)N([C@H](C)CO)C[C@@H]1C
C[C@@H]1CCCCO[C@@H](CN(C)Cc2ccc(Cl)c(Cl)c2)[C@H](C)CN([C@@H](C)CO)C(=O)c2cc(NC(=O)CCC(F)(F)F)ccc2O1
C[C@@H]1CCCCO[C@@H](CN(C)CC2CC2)[C@H](C)CN([C@H](C)CO)C(=O)c2cc(NS(=O)(=O)c3ccccc3)ccc2O1
Cc1noc(C)c1S(=O)(=O)Nc1ccc2c(c1)C(=O)N([C@H](C)CO)C[C@H](C)[C@H](CN(C)C(=O)c1ccncc1)OCCCC[C@@H](C)O2
Cc1ccc(S(=O)(=O)Nc2ccc3c(c2)C(=O)N([C@@H](C)CO)C[C@@H](C)[C@H](CN(C)C(=O)Nc2cccc4ccccc24)OCCCC[C@H](C)O3)cc1
C[C@@H]1CN([C@H](C)CO)C(=O)c2cc(N(C)C)ccc2O[C@@H](C)CCCCO[C@H]1CN(C)C(=O)Cc1ccccc1
Cc1noc(C)c1S(=O)(=O)Nc1ccc2c(c1)C(=O)N([C@@H](C)CO)C[C@@H](C)[C@@H](CN(C)Cc1ccc3c(c1)OCO3)OCCCC[C@@H](C)O2
O=C(OCc1nc2ccsc2c(=O)[nH]1)c1cccc(S(=O)(=O)N2CCOCC2)c1
NCC[C@H]1CC[C@@H](NC(=O)C2CCCCC2)[C@@H](CO)O1
O=C(C[C@H]1CC[C@H]2[C@@H](COC[C@@H](O)CN2C(=O)c2cc(Cl)cc(Cl)c2)O1)N1CCc2ccccc2C1
CCc1nnc(NC(=O)Cc2ccc(S(=O)(=O)N3CCCCC3)cc2)s1
N#Cc1ccccc1COC(=O)c1ccc2c(c1)OCCO2
COc1ccc(NC(=O)Cn2ncc(Cl)c(Cl)c2=O)cc1S(=O)(=O)N1CCOCC1
Fc1ccc(-c2nn3c(C4COc5ccccc5O4)nnc3s2)cc1 (centres undefined)
COc1ccc2c(c1)C(C)=CC(C)(C)N2S(=O)(=O)c1ccc(Br)cc1
OC(COc1ccc(CNCCc2ccc(C(F)(F)F)cc2)cc1)CN1CCCCC1 (centres undefined)
CC1(C)CC(=O)C2=C(C1)Nc1ccccc1N1C(=O)c3ccccc3C21 (centres undefined)
O=C(NCc1csc(-c2cccs2)n1)c1cccc(Cl)c1
CN1OC(COC(=O)c2ccccc2)CC1c1ccccc1 (centres undefined)
CCC(=O)Nc1ccc(C(=O)Cn2ncc(Cl)c(Cl)c2=O)cc1
O=S(=O)(c1ccccc1)N(CC(F)(F)F)c1ccc(C(O)(C(F)(F)F)C(F)(F)F)cc1
COc1ccc(NC(=O)C2(C)Cc3c(-c4cccc(NC(C)=O)c4)ccnc3O2)cc1 (centres undefined)
CCOC(=O)C1=CC[C@@H](c2ccccc2)N(S(=O)(=O)c2ccc(C)cc2)[C@H]1c1cccc(OC)c1

From PubChem BioAssay AID720514 (Broad Institute, 2013)
